# Data published in the supplement of paper PMC11417369.
# ± gives the standard deviation of the averaged measurements. Over roughly 25,000 sequences, “ln(normalized median fluorescence intensity)” has its median near 7.9; the highest 2% begin near 11. This excerpt belongs to a sample that is enriched for the highest values.
# Test system: PfAP2-I AP2 domain 3 (GST-tagged)
# Assay: gcPBM binding intensity (ln(normalized median fluorescence intensity)); higher = stronger DNA binding
# Method in brief: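 For binding intensity, the highest Masliner-normalised natural-log median intensity across replicate spots of either probe orientation was taken. Protein bound to the array was stained with Alexa488 anti-GST antibody and scanned at 488 nm. The protein, GST-tagged P. falciparum DNA-binding domains from E. coli at about 25 μg on average, had been applied for 1 h to an Agilent 4 × 180k array of primer-extended double-stranded 36-bp intergenic genomic probes and negative controls.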
row,Sequence,gcPBM binding intensity (ln)
1,ATTTTTTTTTTTTTTTTTTTTGCACCATAAAATAAT [CACACA_negctrl_site1324],11.2 ± 0.56
2,AAAATTATCGTTATATGTACGCATCTTAATACGTAT [XGTACX_site4063],7.79 ± 0.4
3,CTATTTCAATTTAGTGCACACATTTTAATTTATAAG [CACACA_site2040],11.4 ± 0.49
4,ATATATCCAATATATATATATATATATATATATATA [CACACA_negctrl_site160],9.2 ± 0.67
5,CGTATATCACCAACTAGTACATATAAATAAATAAAT [XGTACX_site8837],7.92 ± 0.5
6,TAATATAATATATGCACACAAATATGTATATATGTG [CACACA_site2134],8.895 ± 0.049
7,AAATATAAAGTGCACACACACAAAAAAAGAAAAAAA [CACACA_site6452],10.2 ± 0.36
8,TTTATATATTTTGTCGTGCACATTTGGAAAATTACA [GTGCAC_site9776],10.8 ± 0.16
9,AACAACAACTAATATGCACACATTTAAAAACAAAAT [CACACA_site2440],9.42 ± 0.26
10,TTATGGTGCAACATTATGCACACCGTTAAATAACTA [CACACA_site3846],11.1 ± 0.52
11,ACAAAAAAAATAAGCACACATATATATATATATATA [CACACA_site816],9.38 ± 0.36
12,TATATATATATATTCACACATAAATATATGCACCCA [CACACA_site4263],11.1 ± 0.68
13,AATATAATATATTGCACACAAAAAGTGAATTATTCT [CACACA_site1684],10.2 ± 0.4
14,TAAACATAAATATGCACACATATACATATATTCATA [CACACA_site2667],8.69 ± 0.099
15,AGAGGAAAAATAAAAGGAAAAAAGAAAATAATATTG [CACACA_negctrl_site852],7.45 ± 0.73
16,TATTAAAGCACCCATGCACACACACTAAGGAAAAGA [CACACA_site7961],11.6 ± 0.71
17,AAGTAATTTGTTGACACACACACACGCATACCTATA [CACACA_site7140],8.07 ± 0.65
18,ATTAGTAAATTTATATGTACACATTGTTATTTTATA [XGTACX_site1177],8.13 ± 0.23
19,AAAATATATACACAAACATGCATATAATAAATAAAT [TGCATGCA_site711],7.98 ± 0.83
20,TTAACTTTTTTATATGCACACATAAACAAGGATATA [CACACA_site8932],9.57 ± 0.3
21,AATTTAATATAATGCACACATAAAAAAAAAATCAAA [CACACA_site1],10.9 ± 0.65
22,AAGGAGAAATATTGCACACGTGCAAAATGGTATGAG [CACACA_site259],11.1 ± 0.35
23,TGAATTTAGATATATACACACAAAAGTATATACAAT [CACACA_site2804],7.53 ± 0.54
24,TATGTGCACCCATGTACATGCGGACATATGTTATAT [TGCATGCA_site383],11 ± 0.9
